Assay [1] has as its target Aldehyde dehydrogenase, mitochondrial (Homo sapiens) (UniProt P05091). The assay can be described thus: qHTS for Inhibitors of the Aldehyde Dehydrogenase Family (ALDH2) Confirmatory screens (AID 2061303; active means well fitted inhibition curve with a large enough effect; title and protocol of this record describe different tests; further: nearly all actives have a fitted effect of over 45% in size; further: potency means the concentration at half of the fitted maximal effect). On the technique in general: In qHTS, concentration-response curves come from the screen itself.
A short description of assay [2]: qHTS for Inhibitors of the Aldehyde Dehydrogenase Family (ALDH1A2, ALDH1A3, ALDH2, ALDH3A1) (AID 2061307). Further: nearly all actives have a fitted effect of over 50% in size. On Potency: test system not described further here; potency means the concentration at half of the fitted maximal effect.
Assay [3] deals with Retinaldehyde dehydrogenase 3 (Homo sapiens) (UniProt P47895). The assay can be described thus: qHTS for Inhibitors of the Aldehyde Dehydrogenase Family (ALDH1A3) Confirmatory screens (AID 2061311). Further: nearly all actives have a fitted effect of over 60% in size. Further: potency means the concentration at half of the fitted maximal effect.
Assay [4] concerns the target Retinal dehydrogenase 2 (Homo sapiens) (UniProt O94788). The assay can be described thus: qHTS for Inhibitors of the Aldehyde Dehydrogenase Family (ALDH1A2) Confirmation screens (AID 2061314). Further: nearly all actives have a fitted effect of over 65% in size. Further: potency means the concentration at half of the fitted maximal effect.
Assay [5] deals with Aldehyde dehydrogenase 1A1 (Homo sapiens) (UniProt P00352). The assay can be described thus: qHTS for Inhibitors of the Aldehyde Dehydrogenase Family (ALDH1A1) Confirmatory screens (AID 2061316). Further: nearly all actives have a fitted effect of over 65% in size. Further: potency means the concentration at half of the fitted maximal effect.
Assay [6] has as its target Retinaldehyde dehydrogenase 3 (Homo sapiens) (UniProt P47895). As to the kind of experiment: qHTS for Inhibitors of the Aldehyde Dehydrogenase Family (ALDH1A3) Primary screen (AID 2061315).
For assay [7] the target is unchanged. The assay can be described thus: qHTS for Inhibitors of the Aldehyde Dehydrogenase Family (ALDH1A3) Validation screen (AID 2061312). Further: potency means the concentration at half of the fitted maximal effect; nearly all actives have a fitted effect of over 45% in size.

Inconclusive results are not listed. The source made the active and inactive calls. Unless noted, the call rests on the fitted dose curve; in most records, active means well fitted inhibition curve with a large enough effect; inconclusive means small, poorly fitted or top-dose-only effect; inactive means no such curve, though single readings can be large or run the other way.

For the compound `O=S(=O)(NCCc1nnc2ccc(SCc3ccc(C(F)(F)F)cc3)nn12)c1ccccc1`, the Potency entry in assay [1], in assay [2], in assay [4] and in assay [5] was “inactive” each time. For the same compound, in assay [3], the Potency was 25.1 µM (active).
Turning to `Cc1ccc(CCNc2ncnc3onc(-c4ccc(Cl)cc4)c23)cc1`, the Potency entry in assay [1], in assay [2], in assay [4] and in assay [5] was “inactive” each time. The Potency in assay [3] is 4.47 µM (active).
In the case of `COc1ccccc1-c1cc(C(=O)NCc2ccc(C(F)(F)F)cc2)c2cnn(C)c2n1`, the Potency result in assay [1], in assay [2], in assay [4] and in assay [5] was “inactive” each time. Also, the Potency in assay [3] was 7.08 µM (active).
As for `Cc1cc(-c2nnc3n2CCCCC3)c(C)n1-c1ccccn1`, the Potency entry in assay [1], in assay [2] and in assay [6] was “inactive” in each case. For the same compound, the Potency in assay [3] is 14.2 µM (active).
`Cc1ccc(-n2c(=O)c3c(cnn3C)n(CC(=O)Nc3ccccc3C)c2=O)cc1`: the Potency entry in assay [1], in assay [2], in assay [4] and in assay [5] was “inactive” each time. Also, the Potency in assay [3] was 22.4 µM (active).
Take `Oc1ccc(CNc2cccnc2)c2cccnc12`: the Potency is 10.1 µM (active) in assay [1]; 7.98 µM (active) in assay [2]; 4.49 µM (active) in assay [3]; 5.65 µM (active) in assay [4]; 4 µM (active) in assay [5].
In the case of `CC(C)(C)OC(=O)N1CCN(c2ccc(NCc3cccc(-c4ccc(C#N)cc4)n3)cc2)CC1`, the Potency is 0.201 µM (active) in assay [1], 0.142 µM (active) in assay [2] and 8.96 µM (active) in assay [5]. Further, the Potency entry in assay [3] and in assay [6] was “inactive” each time.
With `COc1ccc(S(=O)(=O)N2CCN(C(=O)c3ccc([N+](=O)[O-])o3)CC2)cc1`, the Potency result in assay [1], in assay [2], in assay [3] and in assay [4] was “inactive” each time. For the same compound, in assay [5], the Potency was 10 µM (active).
As for `COc1cccc(-c2cc(C(=O)NCC(F)F)c3cnn(C)c3n2)c1`, the Potency entry in assay [1], in assay [2] and in assay [5] was “inactive” in each case. Besides, the Potency in assay [3] was 5.01 µM (active).
On to `O=C(Nc1cccc(C(F)(F)F)c1)c1cccc(C(=O)Nc2cccc(C(F)(F)F)c2)c1`, for which the Potency entry in assay [1], in assay [2], in assay [3] and in assay [5] was “inactive” throughout.
With `COc1ccc(Nc2ncc(C(=O)N3CCN(c4ccc(F)cc4)CC3)c3ccccc23)cc1`, the Potency entry in assay [1], in assay [3], in assay [4] and in assay [5] was “inactive” in each case. Besides, the Potency in assay [2] is 15.8 µM (active).
On to `COc1ccnc(NC(=S)N2CCN(c3cccc(C(F)(F)F)c3)CC2)c1`, for which the Potency in assay [1] was 12.6 µM (active); in assay [2], 8.91 µM (active); in assay [3], 7.12 µM (active); in assay [4], 22.5 µM (active); in assay [5], 10.1 µM (active).
For the compound `CCCN1CCC=C(c2cc(-c3ccc(C)cc3)no2)C1`, the Potency result in assay [1], in assay [2], in assay [6] and in assay [5] was “inactive” each time. Besides, in assay [7], the Potency was 25.1 µM (active).
In the case of `COc1cccc(-n2cc(C(=O)Nc3cccc(C(F)(F)F)c3)c3ccccc3c2=O)c1`, the Potency result in assay [1] and in assay [4] was “inactive” throughout. Moreover, the Potency in assay [2] is 11.2 µM (active).
Regarding `CC(C)(C)OC(=O)N1CCN(c2ccc(NCc3ccc(-c4cccc([N+](=O)[O-])c4)o3)cc2)CC1`, the Potency in assay [1] was 0.896 µM (active); in assay [2], 4 µM (active); in assay [5] it was 14.2 µM (active). For the same compound, the Potency entry in assay [3] and in assay [6] was “inactive” throughout.
On to `Cn1ncc2c(C(=O)NCC(F)F)cc(-c3cccc(C(F)(F)F)c3)nc21`, for which the Potency entry in assay [1], in assay [2], in assay [4] and in assay [5] was “inactive” in each case. In assay [3], the Potency is 0.794 µM (active).
In the case of `CC(=O)Nc1ccc(Nc2nc3c(S(=O)(=O)c4cccc(Cl)c4)nnn3c3ccsc23)cc1`, the Potency result in assay [1], in assay [2], in assay [4] and in assay [5] was “inactive” throughout. Moreover, the Potency in assay [3] is 28.2 µM (active).
Consider `CCOc1ccc(NC(=O)CSc2nc3ccccc3nc2N2CCOCC2)cc1`, for which the Potency entry in assay [1], in assay [2] and in assay [5] was “inactive” throughout.
`CC(=O)/C=C1/C(=O)N(C)c2ccccc21`: the Potency entry in assay [1] and in assay [2] was “inactive” in each case. The Potency in assay [4] is 14.2 µM (active); in assay [5], 4 µM (active).
On to `COc1ccc(C2N(Cc3ccccc3)C(=O)c3ccccc3N2C)cc1COc1ccc(NC(C)=O)cc1` (centres undefined), for which the Potency result in assay [1] and in assay [6] was “inactive” each time. The Potency in assay [2] is 10.1 µM (active).
Turning to `COc1cc(N2C(=O)c3ccccc3C2=O)c2ncccc2c1`, the Potency entry in assay [1], in assay [2] and in assay [5] was “inactive” throughout.
`O=C(Cn1nc(-c2ccc(F)cc2)ccc1=O)NCCc1ccccc1`: the Potency result in assay [1], in assay [2], in assay [6] and in assay [5] was “inactive” throughout.
Regarding `O=c1c2ccccc2nc2sc(Nc3ccc(Sc4ccccc4)cc3)nn12`, the Potency result in assay [1] and in assay [6] was “inactive” each time. Moreover, the Potency was 12.6 µM (active) in assay [2] and 4 µM (active) in assay [4].
Regarding `O=C(O)c1ccccc1SC1=NS(=O)(=O)c2ccccc21`, the Potency result in assay [1], in assay [2], in assay [4], in assay [6] and in assay [5] was “inactive” throughout.
Consider `Cc1cc(-c2nnc3n2CCCCC3)c(C)n1-c1cccc(C#N)c1`, for which the Potency entry in assay [1], in assay [2], in assay [4] and in assay [6] was “inactive” throughout.
Regarding `O=C(O)c1ccc(-n2cccc2/C=C2\SC(=O)N(Cc3cccc(Cl)c3)C2=O)cc1`, the Potency in assay [1] was 11.3 µM (active); in assay [2], 1.79 µM (active); in assay [5], 7.98 µM (active). Further, the Potency entry in assay [6] was “inactive”.
Turning to `Cc1ccnc(NC(=S)N2CCN(C)CC2)c1`, the Potency entry in assay [1], in assay [2] and in assay [4] was “inactive” throughout. Besides, the Potency in assay [5] was 20.1 µM (active).
On to `CCc1ccc(-n2c(=O)c3cccnc3n2CC(=O)Nc2cc(F)ccc2F)cc1`, for which the Potency entry in assay [1], in assay [2] and in assay [4] was “inactive” throughout.
Consider `CCCCc1ccc(NC(=O)CSc2nc3ccccc3nc2N2CCOCC2)cc1`, for which the Potency entry in assay [1], in assay [2] and in assay [5] was “inactive” each time.

The values above are taken from PubChem BioAssay (NCATS).
